# Compound activity from PubChem.
# Mcl1-Noxa inh: disrupts binding of human Mcl-1 to Noxa peptide | Q07820 | inhibition, % at 21.7 µM | TR-FRET Mcl-1/Noxa peptide binding, 2 h | actives 1.5% (n = 220,000);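 active means compounds that cut the protein-peptide binding signal by more than 50% relative to plate controls in a single-dose test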;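 further: His-tagged Mcl-1 with rhodamine Noxa BH3 peptide and terbium anti-His antibody; 0% = Mcl-1 plus Noxa peptide wells and 100% = peptide-only wells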
# Target sequence (Q07820 whole entry, looked up): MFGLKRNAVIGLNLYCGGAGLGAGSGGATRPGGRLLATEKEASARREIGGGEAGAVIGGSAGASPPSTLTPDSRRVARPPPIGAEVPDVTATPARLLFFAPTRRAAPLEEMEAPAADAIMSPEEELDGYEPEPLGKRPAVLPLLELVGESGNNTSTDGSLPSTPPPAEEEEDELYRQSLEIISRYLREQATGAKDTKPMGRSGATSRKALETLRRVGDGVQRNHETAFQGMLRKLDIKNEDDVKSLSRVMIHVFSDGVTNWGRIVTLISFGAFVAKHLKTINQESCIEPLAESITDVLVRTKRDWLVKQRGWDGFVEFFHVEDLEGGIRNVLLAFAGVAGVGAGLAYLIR
# Bim-Mcl-1: human Bim-Mcl-1 interaction inhibition; Q07820; Bead-based flow cytometry, Bim peptide-Mcl-1 binding; inhibition, % at 10 µM; actives 0.1% (n = 190,000); AID 1009; in the data active means inhibition above about 40%;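 further: 0% = no compound tracer wells and 100% = peptide blocker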
# Mcl1 Bid PPI: Mcl-1/Bid interaction inhibition | Q07820 | TR-FRET Mcl-1/Bid-Dy647 peptide binding, 1536-well | inhibition, % at 21.7 µM | actives 0.97% (n = 220,000);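 active means compounds that cut the binding signal by more than half at the single screening dose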;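 further: His-tagged Mcl-1 with europium anti-His antibody binding Bid BH3 peptide; 0% = Mcl-1 plus peptide wells and 100% = peptide-only wells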
# 14-3-3 Bad inh: disrupts binding of bovine 14-3-3 zeta to phospho-Bad peptide; inhibition, % at 21.7 µM; actives 0.71% (n = 220,000); AID 781; P63103; TR-FRET 14-3-3zeta/Dy647-pBad peptide displacement, 1 h;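 active means inhibition above about 70%, limit read from the data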;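 further: 0% = full 14-3-3 plus peptide FRET controls and 100% = background without 14-3-3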
# Target sequence (P63103 whole entry, looked up): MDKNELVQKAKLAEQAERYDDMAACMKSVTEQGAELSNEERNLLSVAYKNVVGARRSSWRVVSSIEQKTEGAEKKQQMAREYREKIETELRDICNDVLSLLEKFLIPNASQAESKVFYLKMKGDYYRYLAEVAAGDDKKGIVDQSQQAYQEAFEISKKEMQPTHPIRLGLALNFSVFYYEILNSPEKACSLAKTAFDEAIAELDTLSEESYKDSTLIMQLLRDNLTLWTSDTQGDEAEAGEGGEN
# Arbovirus anti: blocks arbovirus infection; arbovirus infection cell-based antiviral screen; inhibition, % at 10 µM; actives 0.37% (n = 200,000); AID 1251; in the data active means inhibition above about 30%
# Numbers without * were called inactive; x = not tested or not shown; [ ] = another dose, or the depositor's remark. Most compounds without a hit are left out; they make up all but 3% or so of the library.
SMILES,Mcl1-Noxa inh,Bim-Mcl-1,Mcl1 Bid PPI,14-3-3 Bad inh,Arbovirus anti
O=C(NC(=S)Nc1cc(-c2nc3ccccc3[nH]2)ccc1Cl)c1ccc2c(c1)OCO2,0.7,-8.0,58.8*,52.6,-31.2
O=c1/c(=C\c2ccc(F)cc2)sc2n1CCCN=2,12.9,0.0,-55.0,-16.9,0.9
Cc1ccc(C(=O)Nc2nnc(CC(=O)N/N=C/c3ccncc3)s2)cc1,63.2*,-2.0,16.8,5.6,-5.3
COCCCN(C(=O)c1cccnc1SC)c1c(N)n(Cc2ccccc2)c(=O)[nH]c1=O,1.7,0.0,-7.4,-2.1,8.2
c1ccc(C(CN2CCOCC2)c2ccccc2)cc1,12.8,0.0,45.0,84.4*,-5.1
CCOCC(=O)Nc1c(C(=O)Nc2ccc3c(c2)OCCO3)oc2ccccc12,-8.0,-25.0,-23.3,-6.0,9.6
COc1ccc(C(=O)/C=C/NCc2ccc(F)cc2)cc1OC,18.3,x,-33.2,-0.8,x
O=C(CSc1nc(-c2ccccc2)cc(C(F)(F)F)n1)N1CCOCC1,19.1,1.0,77.0*,2.6,-4.1
CCC(=O)NC(=S)Nc1ccc(NC(=O)c2ccc(Br)o2)cc1,9.8,1.0,-23.9,17.4,3.2
Cc1ccc(N(CC(O)Cn2nc(C)cc2C)S(=O)(=O)c2ccc3ccccc3c2)cc1 (centres undefined),4.3,-6.0,2.4,1.9,-8.0
CC(=O)OC[C@H]1O[C@@H](n2ncc(=O)[nH]c2=O)[C@H](OC(C)=O)[C@@H]1OC(C)=O,10.3,0.0,-0.5,71.4*,60.1*
CCN(CC)C(=O)Cn1cc(SCC(=O)NC)c2ccccc21,2.6,2.0,-15.7,0.3,0.8
c1ccc2c(N3CCOCC3)nc(N3CCOCC3)nc2c1,51.5*,2.0,66.0*,60.6,1.4
O=C(COC(=O)Cc1ccc(Cl)cc1Cl)Nc1ccccc1OC(F)F,-7.3,-7.0,-17.3,1.1,-0.9
OC(COC(c1ccccc1)c1ccccc1)CN1CCOCC1 (centres undefined),2.0,-4.0,-14.6,-5.7,11.4
O=C1OC(c2ccccc2)=C/C1=C/N1CCCCC1,13.9,0.0,85.7*,-11.1,5.9
O=C(Nc1ccc(N2CCOCC2)cc1)C1CC(=O)N(c2ccc(F)cc2)C1 (centres undefined),1.0,-1.0,-43.5,-9.6,-4.0
N#C/C(=N\Nc1ccc(S(=O)(=O)N2CCc3ccccc32)cc1)C(N)=S,59.7*,2.0,-7.2,-14.0,-5.0
COc1ccccc1C(=O)OCC(=O)NC(=O)NCc1ccccc1,-15.8,-8.0,2.9,0.8,-2.4
O=C(COC(=O)c1cccc(O)c1)NCc1ccc2c(c1)OCO2,5.6,x,-46.5,-4.5,x
CC(C)(C)c1ccc(NC(=S)NCCc2ccccn2)cc1,23.0,x,50.6*,25.4,x
Clc1ccc(CN(Cc2ccc(Cl)cc2)c2nn[nH]n2)cc1,4.8,-4.0,19.2,-4.8,38.3*
Cc1oc(-c2cccc(C(F)(F)F)c2)nc1CN1CCOCC1,3.3,-1.0,3.7,-14.9,10.9
C/C(Cc1ccccc1)=N\NC(=O)CNC(=O)c1ccc(C(C)(C)C)cc1,15.9,-7.0,-9.4,-1.2,-1.1
COC(=O)c1c(-c2ccccc2)csc1NC(=O)C1CC=CCC1C(=O)O (centres undefined),17.1,1.0,-2.8,3.2,14.6
SMILES,Mcl1-Noxa inh,Bim-Mcl-1,Mcl1 Bid PPI,14-3-3 Bad inh,Arbovirus anti
CN(C)c1ccc(NC(=O)Nc2csc3ccccc23)cc1,57.3*,x,-8.1,5.6,x
COc1ccc2c(=O)c3c(=O)n(CCc4ccccc4)c(C(C)C)nc3oc2c1,10.4,x,77.0*,16.2,x
O=C(c1ccco1)N1CCN(CC(=O)N2c3ccccc3CCc3ccccc32)CC1,14.8,-2.0,56.5*,31.0,10.1
CC1Cc2ccccc2N1S(=O)(=O)c1cccc(C(=O)N2CCN(c3ncccn3)CC2)c1 (centres undefined),19.0,-3.0,-1.4,-1.8,38.3*
O=C(Cc1ccc(Cl)cc1)N1CCN(C(=O)c2ccco2)CC1,8.2,-2.0,-9.0,1.5,5.7
CCOC(=O)N1CCC(=NNC(=O)c2ccc(O)cc2)CC1,8.1,0.0,-58.5,3.6,2.9
O=C1CC(=O)N(Cc2ccco2)C(=S)N1,45.4,-4.0,29.0,43.4,18.9
Cc1ccsc1C(=O)Nc1nc2ccccc2[nH]1,9.4,x,-22.7,-5.5,x
Cn1c(N)c(C(=O)CSc2nc3ccccc3c(=O)n2Cc2ccccc2)c(=O)n(C)c1=O,-90.7,x,51.8*,66.7,x
C[C@H]1O[C@H](O[C@H]2[C@H](O)[C@@H](O)[C@@H](O[C@H]3[C@H](O)[C@@H](O)C(O)O[C@@H]3CO)O[C@@H]2CO)[C@H](O)[C@@H](O)[C@@H]1N[C@H]1C=C(CO)[C@@H](O)[C@H](O)[C@H]1O (some centres undefined),-0.6,-1.0,-0.6,2.3,-6.3
O=C(c1cccc(F)c1)N1CCC(N2CCOCC2)CC1,29.6,1.0,34.8,74.2*,-1.2
CC1(c2ccccc2)NC(=O)N(CC(=O)Nc2ccc3c(c2)OCO3)C1=O (centres undefined),14.2,-1.0,-8.8,-2.9,-4.0
CC(=O)Nc1ccc(C(F)(F)F)cc1Cl,0.9,x,-15.2,-1.9,x
CN(C)c1ccc(NC(=O)/C=C/c2c(Cl)cccc2Cl)cc1,82.6*,-8.0,9.2,6.9,-11.5
CCCN(CCC)C(=O)c1ccc2c(=O)n(Cc3ccco3)c(=S)[nH]c2c1,12.7,-2.0,-32.3,-9.8,1.0
O=C(COC(=O)C1CCCCC1)Nc1ccccc1OC(F)F,-5.4,5.0,-40.0,-7.0,8.3
COc1ccc(CNC(=O)c2n[nH]c3ccccc23)cc1OC,5.2,0.0,55.2*,3.7,-2.8
CO/N=C1\CCn2c1c(C)c1ccccc12,9.2,x,43.8,71.5*,x
O=[N+]([O-])c1c(Nc2ccccn2)cc(Cl)c2nonc12,56.8*,x,-38.8,-1.0,x
O=C(O)COn1c(-c2ccccc2)nc2ccc([N+](=O)[O-])cc21,54.6*,1.0,15.4,53.3,-1.9
c1cc2ccc3ccc(CN4CCOCC4)c4ccc(c1)c2c34,29.0,-2.0,10.4,84.8*[fluorescence artefact?],-13.5
NC(=S)Nc1ccc(F)c(F)c1F,0.2,x,-49.2,-1.3,x
CCN(CCO)c1nc(SC)nc2c1sc1nc(-c3ccco3)c3c(c12)CCC3,98.9*,5.0,51.5*,5.8,-7.2
COC(=O)c1ccc(CSc2nc(-c3ccccc3)cs2)o1,79.8*,-2.0,-3.6,-11.0,8.9
COc1ccc(Cn2c(C)nc3oc4cc(OC)ccc4c(=O)c3c2=O)cc1,17.9,1.0,1.0,-5.5,0.5
COC(=O)c1ccc(C2Nc3cccc4cccc(c34)N2)cc1,40.0,1.0,-30.8,-10.8,0.2
Cc1cccc(-c2nc(Nc3ccc(N4CCOCC4)cc3)c3ccccc3n2)c1,81.5*,2.0,25.2,-15.5,5.4
CN(C)c1ccc(C(=O)/C=C/c2ccc(Br)cc2)cc1,20.1,82.0*,-61.0,4.6,7.4
O=C(C(c1ccccc1)c1ccccc1)N1CCN(Cc2ccco2)CC1,25.3,-3.0,47.3,71.1*,5.5
COC/C=C/C1=CC2=CC(=O)C(C)(OC(=O)c3ccco3)C(=O)C2=CO1 (centres undefined),92.7*,x,-18.3,8.2,x
